The results in this text go back to PMC7862700, “An all-to-all approach to the identification of sequence-specific readers for epigenetic DNA modifications on cytosine”.

Common to all, as to assay: DAPPL (digital affinity profiling via proximity ligation, sequencing); 10 mM Tris-HCl pH 7.5, 50 mM NaCl, 1 mM DTT, 4% glycerol, room temperature, 30 min; GST-TFs on glutathione beads, 16-mer random dsDNA library, 0.1% formaldehyde crosslink after washing; high values mean tight binding
Common to all, as to settings: protein: recombinant; tags: N-terminal GST; dsDNA, one strand shown

The target in one experiment is T1, FEV (Homo sapiens, UniProt Q99581 1-238).
T1 sequence: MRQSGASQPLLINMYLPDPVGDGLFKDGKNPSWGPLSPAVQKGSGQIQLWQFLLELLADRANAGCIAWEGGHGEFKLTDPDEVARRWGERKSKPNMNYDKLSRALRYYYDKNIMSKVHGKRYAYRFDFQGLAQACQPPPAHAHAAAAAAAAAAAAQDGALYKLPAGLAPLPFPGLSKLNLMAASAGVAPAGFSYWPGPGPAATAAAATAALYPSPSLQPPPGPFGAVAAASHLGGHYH
The method, boiled down:
(§1)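 Binding signal is given per hexamer as its read frequency for a factor divided by its frequency in the tag-only sample. GST-fused human transcription factors were expressed in yeast, captured on glutathione beads, barcoded with DNA and pooled with that sample, then incubated with 200 nmole of a 16-mer random double-stranded DNA library in Tris/NaCl/DTT/glycerol buffer for 30 min at room temperature. The pools were then washed, crosslinked, proximity-ligated, amplified by PCR and sequenced on an Illumina NextSeq500.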

Another experiment concerns the target ETV5 (Homo sapiens, UniProt P41161 1-510). Summed up: as §1
The next experiment concerns the target T2, SPIC (Homo sapiens, UniProt Q8N5J4 1-248).
T2 sequence: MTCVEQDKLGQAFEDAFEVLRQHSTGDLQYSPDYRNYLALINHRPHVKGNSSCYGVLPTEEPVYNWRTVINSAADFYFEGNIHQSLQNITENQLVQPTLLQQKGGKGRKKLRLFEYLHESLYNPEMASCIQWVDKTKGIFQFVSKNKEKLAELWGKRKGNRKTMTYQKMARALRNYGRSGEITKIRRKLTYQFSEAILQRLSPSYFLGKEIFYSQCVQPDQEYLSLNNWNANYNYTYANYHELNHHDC
The method, boiled down: as §1

The target in a further experiment is ELF4 (Homo sapiens, UniProt Q99607 1-663). Summed up: as §1
Another experiment deals with T3, ELK4 (Homo sapiens, UniProt P28324-2 1-405).
T3 sequence: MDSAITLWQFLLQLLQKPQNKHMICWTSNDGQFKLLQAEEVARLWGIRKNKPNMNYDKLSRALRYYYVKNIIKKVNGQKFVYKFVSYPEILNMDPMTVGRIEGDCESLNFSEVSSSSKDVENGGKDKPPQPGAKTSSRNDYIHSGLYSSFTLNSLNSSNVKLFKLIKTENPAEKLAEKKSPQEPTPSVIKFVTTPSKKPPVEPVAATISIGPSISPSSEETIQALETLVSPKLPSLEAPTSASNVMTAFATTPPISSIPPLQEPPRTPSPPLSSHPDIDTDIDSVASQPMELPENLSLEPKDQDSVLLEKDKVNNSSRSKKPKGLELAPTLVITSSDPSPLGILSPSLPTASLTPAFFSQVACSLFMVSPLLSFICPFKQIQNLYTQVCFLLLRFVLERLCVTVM
Summed up: as §1

The target in another experiment is T4, ETV2 (Homo sapiens, UniProt O00321 1-342).
T4 sequence: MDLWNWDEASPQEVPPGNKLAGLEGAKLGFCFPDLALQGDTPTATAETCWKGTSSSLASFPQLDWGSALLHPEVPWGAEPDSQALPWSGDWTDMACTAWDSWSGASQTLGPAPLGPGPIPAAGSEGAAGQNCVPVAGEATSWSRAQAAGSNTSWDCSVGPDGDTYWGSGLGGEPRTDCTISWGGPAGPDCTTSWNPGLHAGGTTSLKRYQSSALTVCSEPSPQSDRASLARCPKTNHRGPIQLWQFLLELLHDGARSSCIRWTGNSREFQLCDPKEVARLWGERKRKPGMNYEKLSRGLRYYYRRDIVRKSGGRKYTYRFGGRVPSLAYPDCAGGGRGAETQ
The method, boiled down:
as §1

Another experiment has as its target T5, ELF3 (Homo sapiens, UniProt P78545 1-371).
T5 sequence: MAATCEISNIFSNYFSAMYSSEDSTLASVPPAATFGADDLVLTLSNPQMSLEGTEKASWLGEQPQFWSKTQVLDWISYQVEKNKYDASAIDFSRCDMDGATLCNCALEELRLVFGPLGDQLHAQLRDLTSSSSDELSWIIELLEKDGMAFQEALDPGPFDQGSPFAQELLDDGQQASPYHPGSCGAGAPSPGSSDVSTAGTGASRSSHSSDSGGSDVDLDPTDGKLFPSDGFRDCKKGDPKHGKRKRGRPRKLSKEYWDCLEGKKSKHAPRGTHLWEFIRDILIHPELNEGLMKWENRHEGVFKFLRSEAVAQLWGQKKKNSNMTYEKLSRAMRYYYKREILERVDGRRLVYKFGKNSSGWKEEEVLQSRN
Summed up:
as §1

A further experiment has as its target ETV1 (Homo sapiens, UniProt P50549 1-477). Summed up: as §1

Sequence of ETV1 (P50549 whole entry): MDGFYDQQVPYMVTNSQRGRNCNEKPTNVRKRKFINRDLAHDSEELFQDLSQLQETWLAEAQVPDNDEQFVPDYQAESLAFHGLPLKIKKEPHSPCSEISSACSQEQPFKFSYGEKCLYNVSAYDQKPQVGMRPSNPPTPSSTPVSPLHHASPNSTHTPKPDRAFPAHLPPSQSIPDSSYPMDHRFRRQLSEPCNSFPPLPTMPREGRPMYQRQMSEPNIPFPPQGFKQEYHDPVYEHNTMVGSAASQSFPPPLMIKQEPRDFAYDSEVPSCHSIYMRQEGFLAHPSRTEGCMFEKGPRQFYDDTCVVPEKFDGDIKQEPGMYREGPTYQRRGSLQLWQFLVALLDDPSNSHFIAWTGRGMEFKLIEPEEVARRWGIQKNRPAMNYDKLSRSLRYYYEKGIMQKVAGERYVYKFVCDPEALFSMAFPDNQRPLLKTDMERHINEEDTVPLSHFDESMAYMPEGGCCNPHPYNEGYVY
Sequence of ETV5 (P41161 whole entry): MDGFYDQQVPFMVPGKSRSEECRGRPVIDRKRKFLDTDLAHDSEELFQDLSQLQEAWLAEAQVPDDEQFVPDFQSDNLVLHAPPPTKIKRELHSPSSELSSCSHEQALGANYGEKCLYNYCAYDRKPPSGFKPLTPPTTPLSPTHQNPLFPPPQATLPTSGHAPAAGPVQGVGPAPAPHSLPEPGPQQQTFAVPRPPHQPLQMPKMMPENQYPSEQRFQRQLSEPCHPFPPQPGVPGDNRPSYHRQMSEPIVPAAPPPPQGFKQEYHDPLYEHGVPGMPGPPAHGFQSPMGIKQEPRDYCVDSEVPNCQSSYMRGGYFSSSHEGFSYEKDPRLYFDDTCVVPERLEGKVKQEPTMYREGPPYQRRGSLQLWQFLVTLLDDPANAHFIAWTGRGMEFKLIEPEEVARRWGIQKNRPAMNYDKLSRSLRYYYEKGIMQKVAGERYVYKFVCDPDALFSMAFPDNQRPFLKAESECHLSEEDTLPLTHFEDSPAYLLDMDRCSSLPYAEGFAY
Sequence of ELF4 (Q99607 whole entry): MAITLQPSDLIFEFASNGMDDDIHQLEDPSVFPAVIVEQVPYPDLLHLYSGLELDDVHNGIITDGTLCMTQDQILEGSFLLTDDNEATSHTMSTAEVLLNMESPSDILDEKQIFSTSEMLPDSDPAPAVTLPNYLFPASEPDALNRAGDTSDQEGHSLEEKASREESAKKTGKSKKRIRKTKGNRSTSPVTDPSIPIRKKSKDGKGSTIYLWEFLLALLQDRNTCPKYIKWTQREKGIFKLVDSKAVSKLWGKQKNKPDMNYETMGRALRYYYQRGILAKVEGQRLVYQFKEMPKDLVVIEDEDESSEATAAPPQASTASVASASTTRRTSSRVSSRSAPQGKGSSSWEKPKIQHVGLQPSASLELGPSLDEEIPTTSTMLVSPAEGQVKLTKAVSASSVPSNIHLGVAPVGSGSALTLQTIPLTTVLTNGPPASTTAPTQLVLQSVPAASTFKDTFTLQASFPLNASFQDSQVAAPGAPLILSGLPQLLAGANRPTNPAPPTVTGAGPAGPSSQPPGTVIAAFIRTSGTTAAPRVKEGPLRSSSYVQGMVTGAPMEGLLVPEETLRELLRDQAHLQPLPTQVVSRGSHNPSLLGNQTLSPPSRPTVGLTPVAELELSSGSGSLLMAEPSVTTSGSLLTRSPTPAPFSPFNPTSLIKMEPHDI

Take CGGATG: the binding signal is 2.16 fold enrichment (6-mer frequency, TF over GST control) in the experiment with FEV; 1.71 fold enrichment (6-mer frequency, TF over GST control) with ETV5; 1.48 fold enrichment (6-mer frequency, TF over GST control) with SPIC; 1.36 fold enrichment (6-mer frequency, TF over GST control) with ELF4; 1.31 fold enrichment (6-mer frequency, TF over GST control) with ELK4; 1.39 fold enrichment (6-mer frequency, TF over GST control) with ETV2. Further, the binding signal with ELF3 is 1.48 fold enrichment (6-mer frequency, TF over GST control); with ETV1, 1.74 fold enrichment (6-mer frequency, TF over GST control).
On to GTAACA, for which the binding signal in the experiment with FEV was 1.14 fold enrichment (6-mer frequency, TF over GST control); with ETV5, 1.08 fold enrichment (6-mer frequency, TF over GST control); in the experiment with SPIC, 1.12 fold enrichment (6-mer frequency, TF over GST control); with ELF4, 1.14 fold enrichment (6-mer frequency, TF over GST control); with ELK4, 1.12 fold enrichment (6-mer frequency, TF over GST control); with ETV2 it was 1.03 fold enrichment (6-mer frequency, TF over GST control). For the same sequence, the binding signal was 1.27 fold enrichment (6-mer frequency, TF over GST control) with ELF3 and 1.14 fold enrichment (6-mer frequency, TF over GST control) with ETV1.
For the sequence TGCGAC, the binding signal was 1.24 fold enrichment (6-mer frequency, TF over GST control) in the experiment with FEV; 1.24 fold enrichment (6-mer frequency, TF over GST control) with ETV5; 1.3 fold enrichment (6-mer frequency, TF over GST control) with SPIC; 1.27 fold enrichment (6-mer frequency, TF over GST control) with ELF4; 1.25 fold enrichment (6-mer frequency, TF over GST control) in the experiment with ELK4; 1.33 fold enrichment (6-mer frequency, TF over GST control) in the experiment with ETV2. The binding signal was 1.32 fold enrichment (6-mer frequency, TF over GST control) with ELF3 and 1.18 fold enrichment (6-mer frequency, TF over GST control) with ETV1.
Regarding CAAGGT, the binding signal in the experiment with FEV was 1.04 fold enrichment (6-mer frequency, TF over GST control); in the experiment with ETV5, 1.04 fold enrichment (6-mer frequency, TF over GST control); with SPIC it was 1 fold enrichment (6-mer frequency, TF over GST control); with ELF4, 1.11 fold enrichment (6-mer frequency, TF over GST control); in the experiment with ELK4 it was 1.16 fold enrichment (6-mer frequency, TF over GST control); with ETV2, 1.12 fold enrichment (6-mer frequency, TF over GST control). Further, the binding signal was 1.15 fold enrichment (6-mer frequency, TF over GST control) in the experiment with ELF3 and 1.13 fold enrichment (6-mer frequency, TF over GST control) in the experiment with ETV1.
Consider CCTGCC, for which the binding signal with FEV was 1.33 fold enrichment (6-mer frequency, TF over GST control); with ETV5 it was 1.34 fold enrichment (6-mer frequency, TF over GST control); with SPIC it was 1.28 fold enrichment (6-mer frequency, TF over GST control); with ELF4 it was 1.28 fold enrichment (6-mer frequency, TF over GST control); with ELK4, 1.14 fold enrichment (6-mer frequency, TF over GST control); in the experiment with ETV2 it was 1.26 fold enrichment (6-mer frequency, TF over GST control). In addition, the binding signal is 1.27 fold enrichment (6-mer frequency, TF over GST control) with ELF3 and 1.26 fold enrichment (6-mer frequency, TF over GST control) with ETV1.
With TGCATG, the binding signal is 1.04 fold enrichment (6-mer frequency, TF over GST control) with FEV; 1.15 fold enrichment (6-mer frequency, TF over GST control) in the experiment with ETV5; 1.27 fold enrichment (6-mer frequency, TF over GST control) with SPIC; 1.08 fold enrichment (6-mer frequency, TF over GST control) in the experiment with ELF4; 1.05 fold enrichment (6-mer frequency, TF over GST control) in the experiment with ELK4; 1.08 fold enrichment (6-mer frequency, TF over GST control) with ETV2. The binding signal was 1.02 fold enrichment (6-mer frequency, TF over GST control) in the experiment with ELF3 and 1.06 fold enrichment (6-mer frequency, TF over GST control) in the experiment with ETV1.
TGCACG: the binding signal with FEV is 1.15 fold enrichment (6-mer frequency, TF over GST control); with ETV5 it was 1.14 fold enrichment (6-mer frequency, TF over GST control); with SPIC, 1.03 fold enrichment (6-mer frequency, TF over GST control); with ELF4, 1.13 fold enrichment (6-mer frequency, TF over GST control); in the experiment with ELK4, 1.24 fold enrichment (6-mer frequency, TF over GST control); in the experiment with ETV2, 1.22 fold enrichment (6-mer frequency, TF over GST control). For the same sequence, the binding signal with ELF3 is 1.26 fold enrichment (6-mer frequency, TF over GST control); in the experiment with ETV1 it was 1.06 fold enrichment (6-mer frequency, TF over GST control).
Take CAACAA: the binding signal with FEV was 1.05 fold enrichment (6-mer frequency, TF over GST control); with ETV5 it was 1.02 fold enrichment (6-mer frequency, TF over GST control); in the experiment with SPIC, 1.06 fold enrichment (6-mer frequency, TF over GST control); with ELF4 it was 1.13 fold enrichment (6-mer frequency, TF over GST control); in the experiment with ELK4, 1.02 fold enrichment (6-mer frequency, TF over GST control); in the experiment with ETV2, 1.08 fold enrichment (6-mer frequency, TF over GST control). The binding signal is 1.2 fold enrichment (6-mer frequency, TF over GST control) with ELF3 and 1.05 fold enrichment (6-mer frequency, TF over GST control) with ETV1.
